Sfp inh – qHTS Assay for Inhibitors of Bacillus subtilis Sfp phosphopantetheinyl transferase (PPTase); 4'-phosphopantetheinyl transferase ffp (Bacillus subtilis), Q9F4F7; Biochemical Sfp PPTase activity, qHTS; Potency, µM, for inactives: largest response in the series, negative = inhibition, usual class: inhibitors; 310,000 tested, 3.5% active; AID 1490, 2009;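 further: the enzyme is Sfp with the accession as filed and its product quenches rhodamine fluorescence; 0% = enzyme reaction without inhibitor and -100% = no enzyme wells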
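Fluorescence-quenching assay with 15 nM Sfp, 5 uM rhodamine-CoA and 12.5 uM BHQ-2-labelled ybbR peptide in pH 7.6 Hepes/MgCl2 buffer. Enzyme was pre-incubated with compound for 15 min at room temperature. Rate was taken from the 30-min fluorescence change (525/598 nm).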
JMJD2A Tudor inh – qHTS Assay for Inhibitors of JMJD2A-Tudor Domain. AlphaScreen JMJD2A-Tudor / H3K4me3 peptide binding. Potency, µM (top dose mostly 114 µM), for inactives: top-dose activity change, negative = inhibition, actives largely listed as inhibitors. 390,000 tested, 4.4% active. AID 504339, 2011; further: on the % scale 0 is the no-effect control and ±100 the full control effect; nearly all actives have a fitted effect of over 50% in size
BAZ2B inh – qHTS Assay for Inhibitors of BAZ2B; Bromodomain adjacent to zinc finger domain protein 2B (Homo sapiens), Q9UIF8; AlphaScreen BAZ2B-H3K14Ac peptide displacement; Potency, µM (doses to about 114 µM), for inactives: at the top dose activity change, negative = inhibition, actives largely listed as inhibitors; 360,000 tested, 4.4% active; further: on the % scale 0 is the no-effect control and ±100 the full control effect; nearly all actives have a fitted effect of over 60% in size
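BAZ2B 50 nM plus b-H3(5-23)K14Ac 50 nM, PBS pH 7.4/0.01% Tween-20, 30 min RT; compound added (max 110 uM), 30 min RT; streptavidin donor/Ni-chelate acceptor beads 10 ug/mL final, 20 min dark; AlphaScreen read.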
L3MBTL1 block – qHTS Assay for the Inhibitors of L3MBTL1 | Lethal(3)malignant brain tumor-like protein 1 (Homo sapiens), Q9Y468 | AlphaScreen L3MBTL1–H3K9me1 peptide binding | AID 485360, 2010 | Potency, µM (titrated, usually from 57.1 µM), for the others: at the top dose activity, negative = inhibition, most hits filed as inhibitors | 230,000 tested, 0.66% active; further: on the % scale 0 is the no-effect control and ±100 the full control effect; nearly all actives have a fitted effect of over 60% in size
Target sequence (Q9Y468 whole entry, looked up): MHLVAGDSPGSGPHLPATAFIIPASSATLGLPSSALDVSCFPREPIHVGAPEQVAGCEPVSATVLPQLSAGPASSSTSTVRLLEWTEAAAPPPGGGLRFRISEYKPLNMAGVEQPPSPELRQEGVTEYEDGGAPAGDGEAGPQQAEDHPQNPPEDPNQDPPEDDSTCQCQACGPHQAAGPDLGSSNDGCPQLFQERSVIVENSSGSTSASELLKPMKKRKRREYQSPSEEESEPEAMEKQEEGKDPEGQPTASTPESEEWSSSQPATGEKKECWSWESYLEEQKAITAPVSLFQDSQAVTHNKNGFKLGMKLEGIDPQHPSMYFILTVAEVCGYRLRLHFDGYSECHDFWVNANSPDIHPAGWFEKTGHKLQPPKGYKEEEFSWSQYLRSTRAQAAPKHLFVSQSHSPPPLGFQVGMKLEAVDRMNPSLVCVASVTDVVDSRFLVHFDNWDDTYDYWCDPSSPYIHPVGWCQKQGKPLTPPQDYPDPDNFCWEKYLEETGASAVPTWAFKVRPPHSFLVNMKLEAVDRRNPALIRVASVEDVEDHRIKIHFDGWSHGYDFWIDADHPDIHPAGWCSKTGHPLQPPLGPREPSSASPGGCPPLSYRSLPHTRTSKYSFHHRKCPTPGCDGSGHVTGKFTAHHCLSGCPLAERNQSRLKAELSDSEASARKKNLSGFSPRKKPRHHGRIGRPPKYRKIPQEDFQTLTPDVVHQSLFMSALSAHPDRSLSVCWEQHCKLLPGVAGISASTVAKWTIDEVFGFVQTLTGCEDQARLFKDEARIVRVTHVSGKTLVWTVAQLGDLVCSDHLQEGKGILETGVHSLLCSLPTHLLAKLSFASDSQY
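Read-out is AlphaScreen signal from streptavidin donor and nickel chelate acceptor beads (10 ug/mL final each) bridging L3MBTL1 (50 nM) and biotinylated K9-monomethylated H3(1-15) peptide (75 nM), after 30 min compound exposure at room temperature.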
HP1b binding inh – HTS for Inhibitors of HP1-beta Chromodomain Interactions with Methylated Histone Tails; AlphaScreen HP1-beta / biotin-H3K9me3 peptide binding; Potency, µM (highest dose often 114 µM), without a hit: at the top dose activity change, negative = inhibition, actives largely listed as inhibitors; 390,000 tested, 0.56% active; further: nearly all actives have a fitted effect of over 70% in size
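HP1-beta protein (50 nM final) preincubated 30 min at room temperature with biotinylated H3(1-18)K9me3 peptide (50 nM) in PBS pH 7.4, 0.01% Tween-20, then compound added for 30 min. AlphaScreen streptavidin donor/nickel chelate acceptor beads (10 ug/mL final), 30 min dark, luminescence read.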
G9a inh – qHTS Assay for Inhibitors of Histone Lysine Methyltransferase G9a; 350,000 tested, 8.8% active; Histone-lysine N-methyltransferase EHMT2 (Homo sapiens), Q96KQ7; AID 504332, 2011; G9a H3K9 monomethylation, AlphaScreen, 2 h; Potency, µM (highest dose often 102 µM), for the others: at the top dose activity, negative = inhibition, actives largely listed as inhibitors; further: on the % scale 0 is the no-effect control and ±100 the full control effect; nearly all actives have a fitted effect of over 75% in size
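AlphaScreen read-out: biotin-H3K9 peptide (500 nM) methylation by 20 nM enzyme with 20 uM SAM, 2 h at room temperature after 15 min compound preincubation; anti-monomethyl H3K9 antibody plus donor/acceptor beads, 10 min dark.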
An asterisk follows results filed as active; ? = inconclusive; / = no result given; ! = not active in a repeat; [ ] = remark or other dose. Only some compounds are listed: those with a hit (about 12% of all), similar ones and a draw of the others. The call rests on the fitted dose curve; in most records, active means well fitted curve in the direction sought with a large enough effect; inconclusive means small, poorly fitted or top-dose-only effect, or another doubt; inactive means no such curve, though single readings can be large; an effect the other way counts as inactive or inconclusive. Potency means the concentration at half of the fitted maximal effect.

SMILES	Sfp inh	JMJD2A Tudor inh	BAZ2B inh	L3MBTL1 block	HP1b binding inh	G9a inh
C[C@H](NC(=O)[C@@H](N)Cc1ccc(O)cc1)C(=O)NCC(=O)N(C)[C@@H](Cc1ccccc1)C(=O)N[C@H](CO)CCS(C)=O (stereo partly specified)	-1.7%	/	/	/	/	20.7%[59 µM]
N#CC(C#N)=NNc1ccc(S(N)(=O)=O)cc1	4.0%	-19.1%[11.4 µM]	?	/	35.5µM*	-0.6%[12.7 µM]
CN1CCCC2(CCN(C(=O)Oc3ccccc3)CC2)C1	5.4%	/	/	/	/	8.9%[12.7 µM]
CCCCC/C=C\C/C=C\C/C=C\C/C=C\CCCC(=O)N(Cc1ccc(O)c(Cl)c1)Cc1ccc(O)c(Cl)c1	-5.2%	/	/	/	/	?
CN1C(=O)C(c2ccc([N+](=O)[O-])cc2[N+](=O)[O-])C(=O)N(C)C1=O	7.9%	?	50.1µM*	/	17.9%	8.0%[2.33 µM]
COc1ccc2[nH]c(C)c(CCNCc3cc(OC)c(OC)c(OC)c3)c2c1	44.7µM*	2.82µM*	79.4µM*	-18.7%	?	22.4µM*
CC(=O)c1cccc(OCC(O)CN2CC=C(c3ccccc3)CC2)c1 (stereo unspecified)	-22.7%	2.82µM*	70.8µM*	1.3%	-34.6%	?
CCCOc1ccc(C(C)=O)cc1Cc1c(O)[nH]c(=S)[nH]c1=O	?	-22.4%	12.8%	54.0%	1.4%	/
Cc1[nH]c2ccc(O)cc2c1CCN	?	?	-37.9%	-10.6%	-17.6%	3.55µM*
C/C(=C/C=C/[C@@H](C)C(=O)O)[C@H]1CN[C@H](C(=O)O)[C@H]1CC(=O)O	-10.8%	56.2µM*	-1.6%	?	20.9%	?
O=C1NC(=O)N(c2ccccc2)C(=O)/C1=C\c1ccc([N+](=O)[O-])o1	17.8µM*	/	39.8µM*	3.16µM*	/	12.6µM*
Cc1ccc(N)c(C)c1	/	-12.4%	5.5%	-4.7%	41.3%	-4.8%[0.501 µM]
O=C(O)CC(O)(CC(=O)O)C(=O)O	4.4%	79.4µM*	/	/	6.0%	-3.3%[2.33 µM]
N#CC1(c2ccccc2)CCN(C2CC(=O)N(c3ccc4c(c3)OCO4)C2=O)CC1 (stereo unspecified)	?	-17.3%	-8.9%	0.5%	30.0%	22.4µM*
C=CCn1c(O)c(C(CC)=NCCc2ccccc2)c(=O)[nH]c1=O	4.3%	-10.5%	-6.4%	/	14.8%	-9.7%
CNC(=O)Oc1ccccc1C(=O)Nc1ccccc1	1.0%	/	/	/	/	7.7%[12.7 µM]
COC1(CS(=O)c2ccccc2)CCN(CCc2c[nH]c3ccc(F)cc23)CC1 (stereo unspecified)	-2.9%	/	/	/	/	/
CCC(C)N1C(=O)/C(=C\c2ccc(N3CCCCCC3)cc2)C(=O)NC1=S (stereo unspecified)	?	?	44.7µM*	-7.4%	?	3.55µM*
C[C@]12CCC3C(CC[C@]4(O)CC(O)CC[C@@]34C=O)[C@]1(O)CCC2C1=CC(=O)OC1 (stereo partly specified)	19.1%	/	/	/	/	-34.2%[2.33 µM]
O=C(Cn1c(=O)n(CC2CCC(C(=O)NCCc3ccccc3)CC2)c(=O)c2ccccc21)Nc1cccc(F)c1 (stereo unspecified)	/	56.2µM*	-0.9%	/	10.6%	-6.1%[59 µM]
NCCc1c(Cc2ccccc2)[nH]c2ccccc12	/	-20.3%	/	/	-6.9%	/
CC/C(=N\Nc1cccc2ccccc12)c1c(O)[nH]c(=O)[nH]c1=O	?	79.4µM*	?	-8.8%	-14.1%	1.58µM*
Clc1ccc(Cl)cc1	25.6%	/	/	/	/	29.3%[59 µM]
O=C(O)Cn1cc(/C=C2\C(=O)NC(=O)N(c3ccc(Br)cc3)C2=O)c2ccccc21	28.2µM*	-9.2%	-4.0%	/	9.0%[57 µM]	56.2µM*
Cc1ccc(CN2CCSc3ccc(C(=O)N4CCC5(CC4)OCCO5)cc32)cc1	-9.5%	?	-38.1%[57.1 µM]	/	11.3%	50.1µM*
SMILES	Sfp inh	JMJD2A Tudor inh	BAZ2B inh	L3MBTL1 block	HP1b binding inh	G9a inh
CC(C)(C)c1ccc(C(=O)NC(=S)Nn2cnnc2)cc1	?	-17.1%	8.0%	-2.6%	-5.4%	31.6µM*
CN1[C@@H]2CC[C@H]1CC(OC1c3ccccc3CCc3ccccc31)C2 (stereo partly specified)	17.8%	79.4µM*	-25.5%	-9.1%	-13.0%	-6.7%[5.15 µM]
CN1C(=O)C(=Cc2ccc(-c3cccc(Cl)c3)o2)C(=O)N(C)C1=O	?	/	?	-7.8%	/	?
CCOc1ccc(CN(CCc2ccc3c(c2)OCO3)Cc2ccc(C)cc2)cc1	/	6.31µM*	?	/	?	?
C[C@H]1C[C@H](C)C(=O)[C@@H]([C@H](O)CC2CC(=O)NC(=O)C2)C1	16.6%	/	/	/	/	/
CC(C)(C)n1cccc1/C=C1\C(=O)NC(=O)N(c2ccccc2)C1=O	-26.9%	-24.3%	-9.8%	-1.3%	31.0%	?
CN1C[C@H](C(=O)N[C@]2(C)O[C@@]3(O)[C@@H]4CCCN4C(=O)[C@H](Cc4ccccc4)N3C2=O)C=C2c3cccc4[nH]cc(c34)C[C@H]21	-17.4%	/	/	/	/	12.6µM*
Clc1ccc2c(c1)C(c1ccccc1Cl)=NCc1nnc(N3CCN(CCOc4ccccc4)CC3)n1-2	-22.6%	-30.8%	44.7µM*	-6.7%	-7.7%	?
CC12C=CC(=O)C=C1CCC1C2=CCC2(C)C1CC[C@@H]2C(=O)CN1CCN(c2cc(N3CCCC3)nc(N3CCCC3)n2)CC1 (stereo partly specified)	?	/	/	/	/	12.6µM*
NC(N)=NOCCC(N)C(=O)O (stereo unspecified)	-0.2%	/	/	/	/	29.9µM*!
O=C(CCC1N=C2c3ccccc3N=C(SCc3cccc(Cl)c3)N2C1=O)N1CCN(c2ccccc2)CC1 (stereo unspecified)	/	-31.2%	-27.2%	/	14.9%	?
CC(C)COC(=O)OCN1C(=O)CN(CCN2CC(=O)N(COC(=O)OCC(C)C)C(=O)C2)CC1=O	17.8%	-7.2%	0.8%	9.3%	48.1%	12.6µM*!
O=C1CC2OCC=C3CN4CCC56c7ccccc7N1C5C2C3CC46 (stereo unspecified)	-12.7%	/	/	/	/	/
C/C(=N\NC(N)=O)c1c(O)n(C)c(=O)n(C)c1=O	56.2µM*	39.8µM*	/	-1.1%	27.9%	?
O=C(O)c1c[nH]c2ccc(S(=O)(=O)N(CCCl)CCCl)cc12	5.1%	-6.2%	2.2%	/	28.1%	17.8µM*
CCCCCCCCCCCCCCCCOC[C@@H](O)COP(=O)([O-])OCC[N+](C)(C)C	6.9%	/	/	/	/	25.6%[59 µM]
CC/C=C\C/C=C\C/C=C\C/C=C\C/C=C\CCCC(=O)NCC(=O)O	10.2%	/	/	/	/	/

Screens from PubChem.
